# Test results from PubChem BioAssay (NCI).
# Several values for one entry are separate records, joined by “and”; a condition that tells them apart may be missing. Equal entries are not always repeated. Compounds without any hit were thinned out: in the full panel of roughly 79,000, 15% have a hit. Where a structure was tested more than once in an assay, its records may differ in their call. Activity calls are given as the source filed them. No stated cut-off is given here; in the data, active means growth inhibition above about 70%; inactive means the rest.
# Legend:
# [1] = NCI Yeast Anticancer Drug Screen. Data for the wt1 strain (AID 149);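 further: 0% = growth of vehicle-treated wt1 cultures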; details: S. cerevisiae wt1 strain (SPY 50644) growth inhibition, stronger effect = higher value
# Method in brief: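 wt1 yeast, compound-treated; % growth inhibition vs vehicle control.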
# [2] = NCI Yeast Anticancer Drug Screen. Data for the rad50EPP+ strain (AID 151);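 further: 0% = growth of vehicle-treated control cultures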; details: S. cerevisiae rad50 mutant strain, stronger effect = higher value
# Method in brief: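 Measured: growth inhibition of rad50EPP+ yeast. Reference: vehicle-treated controls. Screen uses strains with defined genetic alterations in DNA damage repair or cell cycle control.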
# [3] = NCI Yeast Anticancer Drug Screen. Data for the rad50 strain (AID 155);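 further: 0% = growth of vehicle-only cultures of the same strain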; details: S. cerevisiae rad50 strain growth inhibition, stronger effect = higher value
# Method in brief: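 Genetically altered yeast (DNA repair pathway); compound treatment; growth inhibition vs vehicle ctrl.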
# [4] = NCI Yeast Anticancer Drug Screen. Data for the mec2-1 strain (AID 157); details: S. cerevisiae mec2-1 strain, stronger effect = higher value
# Method in brief: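 Compounds were applied to mec2-1 yeast cells. Their growth was then compared with that of vehicle-treated cultures to give growth inhibition.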
# [5] = NCI Yeast Anticancer Drug Screen. Data for the sgs1 mgt1 strain (AID 161);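 further: 0% = growth of cultures given vehicle only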; details: S. cerevisiae sgs1 mgt1 strain, stronger effect = higher value
# Method in brief: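 This yeast growth screen uses a strain with defined DNA-repair lesions; compound-treated growth is compared with vehicle-treated growth.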
# [6] = NCI Yeast Anticancer Drug Screen. Data for the CLN2oe strain (AID 163);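 further: 0% = growth of vehicle-only control cultures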; details: S. cerevisiae CLN2oe strain, stronger effect = higher value
# Method in brief: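 Cells of an engineered yeast line with disturbed cell-cycle regulation are treated with compound. Inhibition of growth is then calculated relative to the vehicle-treated reference.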
# [7] = NCI Yeast Anticancer Drug Screen. Data for the cln2 rad14 strain (AID 165);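 further: 0% = growth equal to vehicle treated cultures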; details: S. cerevisiae cln2 rad14 strain, stronger effect = higher value
# Method in brief: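 Strain: cln2 rad14 yeast, altered in cell cycle control and DNA damage repair. Read-out: growth inhibition vs vehicle.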
# [8] = NCI Yeast Anticancer Drug Screen. Data for the bub3 strain (AID 167); details: S. cerevisiae bub3 mutant strain, stronger effect = higher value
# Method in brief: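 Yeast carrying a defined mutation is treated with each compound, and growth is compared with that of vehicle-exposed cells to give inhibition.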
# [9] = NCI Yeast Anticancer Drug Screen. Data for the wt2 strain (AID 169);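 further: 0% = growth of vehicle-treated yeast cultures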; details: S. cerevisiae wt2 strain growth inhibition, stronger effect = higher value
# Method in brief: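 Growth of compound-treated yeast is measured and expressed as inhibition relative to vehicle-only controls.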
# [10] = NCI Yeast Anticancer Drug Screen. Data for the mlh1 strain (AID 171);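 further: 0% = growth of vehicle-treated control cultures of the same strain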; details: S. cerevisiae mlh1 strain growth inhibition, stronger effect = higher value
# Method in brief: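 Test agents were incubated with yeast bearing a defined DNA damage repair or cell cycle control alteration; values are growth inhibition normalised to vehicle-treated cultures.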
# [11] = NCI Yeast Anticancer Drug Screen. Data for the sgs1 strain (AID 173);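 further: 0% = growth of vehicle-only control cultures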; details: S. cerevisiae sgs1 mutant, stronger effect = higher value
# Method in brief: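 Strain with an altered DNA repair or cell cycle pathway exposed to compound. Growth then measured. Value = inhibition versus vehicle control.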
# [12] = NCI Yeast Anticancer Drug Screen. Data for the mlh1 rad18 strain (AID 175); details: S. cerevisiae mlh1 rad18 strain growth inhibition, stronger effect = higher value
# Method in brief: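 A repair-deficient yeast strain is exposed to test compound, and growth is scored relative to vehicle-treated controls.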
# [13] = NCI Yeast Anticancer Drug Screen. Data for the rad18 strain (AID 177); details: S. cerevisiae rad18 mutant growth inhibition, stronger effect = higher value
# Method in brief: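 DNA-repair-defective yeast; compound treatment; growth inhibition scored against vehicle.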
# [14] = at 5.0 µM (retest, dose inferred, filed as 0.5)
# [15] = at 50.0 µM (retest, dose inferred, filed as 5.0)
compound,measurement,setting,value
CN(NC(=O)/C(=C/C=C/c1ccccc1)NC(=O)c1ccccc1)C1=C(Cl)C(=O)[N+](c2ccccc2)=CC1,growth inhibition,[1]; at 1.2 µM,0% (inactive)
same,growth inhibition,[1]; at 3.7 µM,2% (inactive)
same,growth inhibition,[1]; at 11.0 µM,15% (inactive)
same,growth inhibition,[1]; at 33.0 µM,38% (inactive)
same,growth inhibition,[1]; at 100.0 µM,40% (inactive)
same,growth inhibition,[2]; at 1.2 µM,1% (inactive)
same,growth inhibition,[2]; at 3.7 µM,7% (inactive)
same,growth inhibition,[2]; at 11.0 µM,37% (inactive)
same,growth inhibition,[2]; at 33.0 µM,69% (inactive)
same,growth inhibition,[2]; at 100.0 µM,79% (active)
same,growth inhibition,[3]; at 1.2 µM,-4% (inactive)
same,growth inhibition,[3]; at 3.7 µM,-1% (inactive)
same,growth inhibition,[3]; [14],-3% (inactive)
same,growth inhibition,[3]; at 11.0 µM,34% (inactive)
same,growth inhibition,[3]; at 33.0 µM,63% (inactive)
same,growth inhibition,[3]; [15],30% (inactive)
same,growth inhibition,[3]; at 50.0 µM,58.1% (inactive)
same,growth inhibition,[3]; at 100.0 µM,67% (inactive)
same,growth inhibition,[4]; at 1.2 µM,0% (inactive)
same,growth inhibition,[4]; at 3.7 µM,6% (inactive)
same,growth inhibition,[4]; [14],-12% (inactive)
same,growth inhibition,[4]; at 11.0 µM,16% (inactive)
same,growth inhibition,[4]; at 33.0 µM,37% (inactive)
same,growth inhibition,[4]; [15],2% (inactive)
same,growth inhibition,[4]; at 50.0 µM,35.2% (inactive)
same,growth inhibition,[4]; at 100.0 µM,49% (inactive)
same,growth inhibition,[5]; [14],-6% (inactive)
same,growth inhibition,[5]; [15],8% (inactive)
same,growth inhibition,[5]; at 50.0 µM,79.8% (active)
same,growth inhibition,[6]; at 1.2 µM,-1% (inactive)
same,growth inhibition,[6]; at 3.7 µM,5% (inactive)
same,growth inhibition,[6]; at 11.0 µM,19% (inactive)
same,growth inhibition,[6]; at 33.0 µM,40% (inactive)
same,growth inhibition,[6]; at 100.0 µM,44% (inactive)
same,growth inhibition,[7]; [14],30% (inactive)
same,growth inhibition,[7]; [15],35% (inactive)
same,growth inhibition,[7]; at 50.0 µM,15.8% (inactive)
same,growth inhibition,[8]; at 1.2 µM,1% (inactive)
same,growth inhibition,[8]; at 3.7 µM,11% (inactive)
same,growth inhibition,[8]; [14],-5% (inactive)
same,growth inhibition,[8]; at 11.0 µM,33% (inactive)
same,growth inhibition,[8]; at 33.0 µM,53% (inactive)
same,growth inhibition,[8]; [15],72% (active)
same,growth inhibition,[8]; at 50.0 µM,70.4% (active)
same,growth inhibition,[8]; at 100.0 µM,49% (inactive)
same,growth inhibition,[9]; at 1.2 µM,-3% (inactive)
same,growth inhibition,[9]; at 3.7 µM,0% (inactive)
same,growth inhibition,[9]; at 11.0 µM,19% (inactive)
same,growth inhibition,[9]; at 33.0 µM,42% (inactive)
same,growth inhibition,[9]; at 100.0 µM,43% (inactive)
same,growth inhibition,[10]; at 1.2 µM,2% (inactive)
same,growth inhibition,[10]; at 3.7 µM,8% (inactive)
same,growth inhibition,[10]; at 11.0 µM,37% (inactive)
same,growth inhibition,[10]; at 33.0 µM,61% (inactive)
same,growth inhibition,[10]; at 100.0 µM,63% (inactive)
same,growth inhibition,[11]; at 1.2 µM,1% (inactive)
same,growth inhibition,[11]; at 3.7 µM,5% (inactive)
same,growth inhibition,[11]; at 11.0 µM,27% (inactive)
same,growth inhibition,[11]; at 33.0 µM,70% (active)
same,growth inhibition,[11]; at 100.0 µM,69% (inactive)
same,growth inhibition,[12]; [14],-2% (inactive)
same,growth inhibition,[12]; [15],18% (inactive)
same,growth inhibition,[12]; at 50.0 µM,84.4% (active)
same,growth inhibition,[13]; at 1.2 µM,1% (inactive)
same,growth inhibition,[13]; at 3.7 µM,26% (inactive)
same,growth inhibition,[13]; at 11.0 µM,77% (active)
same,growth inhibition,[13]; at 33.0 µM,90% (active)
same,growth inhibition,[13]; at 100.0 µM,87% (active)
Cc1cc(SC#N)ccc1O,growth inhibition,[3]; [14],13% (inactive) and 4% (inactive) and -2% (inactive)
same,growth inhibition,[3]; [15],91% (active)
same,growth inhibition,[3]; at 50.0 µM,92.6% (active) and 86.2% (active) and 91.6% (active)
same,growth inhibition,[4]; [14],-1% (inactive) and -7% (inactive) and -6% (inactive)
same,growth inhibition,[4]; [15],83% (active) and 90% (active) and 62% (inactive)
same,growth inhibition,[4]; at 50.0 µM,90% (active) and 87.1% (active)
same,growth inhibition,[5]; [14],-2% (inactive) and 6% (inactive)
same,growth inhibition,[5]; [15],92% (active) and 77% (active) and 63% (inactive)
same,growth inhibition,[5]; at 50.0 µM,95.2% (active) and 85.7% (active) and 75% (active)
same,growth inhibition,[7]; [14],-1% (inactive) and 26% (inactive) and -3% (inactive)
same,growth inhibition,[7]; [15],64% (inactive) and 91% (active) and 71% (active)
same,growth inhibition,[7]; at 50.0 µM,32.8% (inactive) and 83.2% (active) and 70% (inactive)
same,growth inhibition,[8]; [14],15% (inactive) and 2% (inactive) and 13% (inactive)
same,growth inhibition,[8]; [15],94% (active) and 80% (active)
same,growth inhibition,[8]; at 50.0 µM,91.3% (active) and 88.4% (active) and 95% (active)
same,growth inhibition,[12]; [14],9% (inactive) and -4% (inactive) and 1% (inactive)
same,growth inhibition,[12]; [15],95% (active) and 87% (active)
same,growth inhibition,[12]; at 50.0 µM,96.4% (active) and 86.3% (active) and 95.6% (active)
